PubChem BioAssay (NCATS)
Records with an inconclusive call do not appear. Unless noted, calls come from the whole dose curve; as a rule, active = well fitted curve in either direction with a large enough effect (not every such curve was filed as active); inconclusive = small, poorly fitted or top-dose-only effect, or another doubt; inactive = flat fitted curve, though single readings scatter.

Key:
[1] = AP1 Signaling Pathway (AID 357); settings: ME-180 AP-1-bla reporter, EGF-induced, beta-lactamase ratio, 5 h; at 17.2 µM (top of the series) unless noted;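 note: ME-180 reporter cells stimulated with EGF at its EC50 level; % is set by controls: 0 for no effect and ±100 for the full control effect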
Outline: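 A ratiometric CCF4 readout (405 nm excitation; 460 and 530 nm emission) quantified AP-1-driven beta-lactamase in ME-180 cells after 5 h with compound and EC50 EGF; AC50 values were derived for activators and inhibitors.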

[2] = NFAT Signaling Pathway (AID 444); settings: Jurkat NFAT-bla M1, carbachol, beta-lactamase ratio, 5 h; at 17.2 µM (top of the series) unless noted;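 note: carbachol stimulus at about its EC50 of 1 µM final; % is set by controls: 0 for no effect and ±100 for the full control effect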
Outline: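 Read-out: CCF4 FRET ratio (460 nm/530 nm) after 1 h RT dye loading, used for %activity and AC50 from titration series. Cells: Jurkat NFAT-β-lactamase/M1 line, treated with compound plus 1 uM carbachol for 5 h, 37 °C.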

[3] = Stat Signaling Pathway (AID 446); settings: ME-180 (cervical carcinoma) SIE beta-lactamase reporter, IL-6 stimulated, 5 h; at 17.2 µM (top of the series) unless noted;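 note: ME-180 cervical cancer cells given 40 pM IL-6 alongside compound; SIE-controlled beta-lactamase reporter measured as 460/530 nm FRET emission ratio; % is set by controls: 0 for no effect and ±100 for the full control effect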
Outline: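 FRET read-out (405 nm excitation, 460/530 nm emission) of a beta-lactamase reporter under a STAT-inducible element in ME-180 cervical carcinoma cells. Cells with compound receive 40 pM IL-6 for 5 h. Values are normalised to AC90 stimulation and AC90 JAK-inhibitor controls.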

[4] = biological target: Glucocorticoid receptor (Homo sapiens) (UniProt P04150); experiment: GR-GFP Redistribution (AID 450;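 active = compounds whose dose series gives a full or clear partial fitted curve of increased nuclear translocation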; note: potency is the fitted concentration of half-maximal effect)
Glucocorticoid receptor (Homo sapiens), sequence (P04150 whole entry, looked up): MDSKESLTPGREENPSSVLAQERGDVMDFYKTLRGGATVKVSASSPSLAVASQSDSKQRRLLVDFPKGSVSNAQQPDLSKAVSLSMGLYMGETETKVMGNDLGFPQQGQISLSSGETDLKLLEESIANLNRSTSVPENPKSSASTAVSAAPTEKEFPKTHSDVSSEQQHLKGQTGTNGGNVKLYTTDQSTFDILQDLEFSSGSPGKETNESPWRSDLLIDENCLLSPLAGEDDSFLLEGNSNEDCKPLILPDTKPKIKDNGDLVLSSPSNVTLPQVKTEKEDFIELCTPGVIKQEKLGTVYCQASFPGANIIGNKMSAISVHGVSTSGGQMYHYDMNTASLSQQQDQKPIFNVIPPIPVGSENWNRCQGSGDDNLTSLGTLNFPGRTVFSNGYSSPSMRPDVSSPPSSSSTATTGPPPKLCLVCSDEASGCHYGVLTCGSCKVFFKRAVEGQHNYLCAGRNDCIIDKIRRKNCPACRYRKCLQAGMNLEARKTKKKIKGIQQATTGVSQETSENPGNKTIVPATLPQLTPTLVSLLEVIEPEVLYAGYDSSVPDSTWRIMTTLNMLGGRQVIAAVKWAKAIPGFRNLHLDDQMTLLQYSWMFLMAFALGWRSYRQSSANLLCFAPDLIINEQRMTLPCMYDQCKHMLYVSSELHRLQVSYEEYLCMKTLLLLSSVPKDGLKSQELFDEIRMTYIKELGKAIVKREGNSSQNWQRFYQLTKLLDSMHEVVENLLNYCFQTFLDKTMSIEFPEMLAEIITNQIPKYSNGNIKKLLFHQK

CC1C/C=C/C=C/C=C/C=C/C(O[C@@H]2O[C@H](C)[C@@H](O)[C@H](N)[C@@H]2O)CC2OC(O)(CC(O)CC3OC3/C=C/C(=O)O1)CC(O)C2C(=O)O (stereo not given in full)
inactive: activity change, negative = inhibition [1] 1.3% | activity change, negative = inhibition [2] 0.554% | activity, negative = inhibition [3] 5.83% | Potency [4] > 20.6 µM

COc1ccc2[nH]cc(C(=O)CN(C)CCc3ccc(OC)c(OC)c3)c2c1
inactive: activity change, negative = inhibition [1] -10.3% | activity change, negative = inhibition [2] 11.6% | activity, negative = inhibition [3] 6.57% | Potency [4] > 20.6 µM

CC(NC(=O)NC(N)=O)(C(F)(F)F)C(F)(F)F
inactive: activity change, negative = inhibition [1] 0.637% | activity change, negative = inhibition [2] -0.043% | activity, negative = inhibition [3] -1.84% | Potency [4] > 20.6 µM

Cc1cc(C)c2nc(SCCC#N)nc(C)c2c1
inactive: activity change, negative = inhibition [1] -4.73% | activity change, negative = inhibition [2] 11.8% | activity, negative = inhibition [3] 6.57% | Potency [4] > 20.6 µM

COC(=O)C(NC(=O)c1ccco1)(Nc1ccc(Br)cn1)C(F)(F)F (stereo not given)
inactive: activity change, negative = inhibition [1] -10.6% | activity change, negative = inhibition [2] -10.8% | activity, negative = inhibition [3] -13% | Potency [4] > 20.6 µM

COc1ccc(C2/C(=C(/O)c3cnn(-c4ccccc4)c3C)C(=O)C(=O)N2CCN(C)C)cc1OC (stereo not given)
inactive: activity change, negative = inhibition [1] -0.291% | activity change, negative = inhibition [2] 18.7% | activity, negative = inhibition [3] -4.43% | Potency [4] > 20.6 µM

CC(C)Cc1nc(N2CCOCC2)c(C#N)c2c1COC(C)(C)C2
inactive: activity change, negative = inhibition [1] 0.834% | activity change, negative = inhibition [2] -9.76% | activity, negative = inhibition [3] 4.57% | Potency [4] > 20.6 µM

Cc1cc(COc2ccccc2OCCN2CCN(C)CC2)no1
inactive: activity change, negative = inhibition [1] 21.4% | activity change, negative = inhibition [2] -13.9% | activity, negative = inhibition [3] -0.578% | Potency [4] > 20.6 µM

CC1(C)Cc2c(sc3[nH]c(=S)n(Cc4ccco4)c(=O)c23)CO1
inactive: activity change, negative = inhibition [1] -2.74% | activity change, negative = inhibition [2] -5.17% | activity, negative = inhibition [3] -8.92% | Potency [4] > 20.6 µM

c1ccc(-n2ncc3c(N4CCCC4)ncnc32)cc1
inactive: activity change, negative = inhibition [1] -17.5% | activity change, negative = inhibition [2] 14.9% | activity, negative = inhibition [3] -6.73% | Potency [4] > 20.6 µM

Cc1ccccc1N1C(=O)C2ON(c3ccccc3)C(c3cccnc3)C2C1=O (stereo not given)
inactive: activity change, negative = inhibition [1] -2.7% | activity change, negative = inhibition [2] -0.971% | activity, negative = inhibition [3] -4.14% | Potency [4] > 20.6 µM

Fc1ccc(C2C3=C(Nc4ncnn42)c2ccccc2OC3c2ccncc2)cc1 (stereo not given)
inactive: activity change, negative = inhibition [1] -29% | activity change, negative = inhibition [2] -17% | activity, negative = inhibition [3] -12.3% | Potency [4] > 20.6 µM

O=C(Oc1cccnc1)c1ccco1
inactive: activity change, negative = inhibition [1] 7.51% | activity change, negative = inhibition [2] 5.81% | activity, negative = inhibition [3] 8.88% | Potency [4] > 20.6 µM

Cc1cccc(C)c1N1C(=O)C2ON(c3ccccc3)C(c3ccncc3)C2C1=O (stereo not given)
inactive: activity change, negative = inhibition [1] 1.5% | activity change, negative = inhibition [2] 11.5% | activity, negative = inhibition [3] -5.83% | Potency [4] > 20.6 µM

O=C1CCC(=O)N1CN(Cc1ccco1)CN1C(=O)CCC1=O
inactive: activity change, negative = inhibition [1] 7.15% | activity change, negative = inhibition [2] 5.38% | activity, negative = inhibition [3] 0.484% | Potency [4] > 20.6 µM

CCC(=O)OC1=C2C(=Nc3c(c(=O)n(C)c(=O)n3C)C2c2ccccc2)c2ccccc21 (stereo not given)
inactive: activity change, negative = inhibition [1] 8.9% | activity change, negative = inhibition [2] -4% | activity, negative = inhibition [3] 14.9% | Potency [4] > 20.6 µM

Cc1cccc(C)c1NC(=O)CSCC(=O)c1ccc(O)c(O)c1
inactive: activity change, negative = inhibition [1] -12.4% | activity change, negative = inhibition [2] 22.8% | activity, negative = inhibition [3] -19.4% | Potency [4] > 20.6 µM

C=CCn1c(C2CC(=O)N(c3ccc(C)cc3)C2)nc2ccccc21 (stereo not given)
inactive: activity change, negative = inhibition [1] -0.041% | activity change, negative = inhibition [2] 5.1% | activity, negative = inhibition [3] 5.25% | Potency [4] > 20.6 µM

Cc1c(NC(=O)c2ccc(=O)oc2)c(=O)n(-c2ccccc2)n1C
inactive: activity change, negative = inhibition [1] 10.3% | activity change, negative = inhibition [2] -22.5% | activity, negative = inhibition [3] 2.43% | Potency [4] > 20.6 µM

N#C/C(C(=O)N1CCCCC1)=C1\Nc2ccccc2S1
inactive: activity change, negative = inhibition [1] -15% | activity change, negative = inhibition [2] 11.9% | activity, negative = inhibition [3] -10.3% | Potency [4] > 20.6 µM

COCCOCCOCCC(=O)NC1CC2CCC1(C)C2(C)C (stereo not given)
inactive: activity change, negative = inhibition [1] 13.7% | activity change, negative = inhibition [2] 0.73% | activity, negative = inhibition [3] -0.452% | Potency [4] > 20.6 µM

CCOC(=O)CCNc1n[nH]c(=O)[nH]c1=O
inactive: activity change, negative = inhibition [1] 7.71% | activity change, negative = inhibition [2] 7.29% | activity, negative = inhibition [3] -2.32% | Potency [4] > 20.6 µM

COc1ccc(OC)c(C2C(C#N)=C(N)Oc3cc(C)n(Cc4ccccn4)c(=O)c32)c1 (stereo not given)
inactive: activity change, negative = inhibition [1] 1.88% | activity change, negative = inhibition [2] -20.4% | activity, negative = inhibition [3] -2.84% | Potency [4] > 20.6 µM

CCOC(=O)CCCCC(=O)NC(CO)C(=O)NC (stereo not given)
inactive: activity change, negative = inhibition [1] 13.2% | activity change, negative = inhibition [2] 6.3% | activity, negative = inhibition [3] 8.86% | Potency [4] > 20.6 µM

COc1ccccc1C(=O)Nc1cc(Cl)ccc1O
inactive: activity change, negative = inhibition [1] -12.2% | activity change, negative = inhibition [2] -2.92% | activity, negative = inhibition [3] -4.42% | Potency [4] > 20.6 µM
